PubChem BioAssay (NCATS)
Values joined by “and” are separate entries in the source; they are usually repeats but may differ in a detail not shown here. Equal values may be shown once. Results filed as inconclusive are left out. The source holds several records for some structures; these can differ, active in one and inactive in another. Active and inactive are the calls of the source. Calls follow the shape of the dose curve; as a rule, active = well fitted inhibition curve with a large enough effect; inconclusive = small, poorly fitted or top-dose-only effect; inactive = flat fitted curve, though single readings scatter.

Key:
[1] = test system: N140; assay: qHTS profiling for inhibitors of Plasmodium falciparum proliferation (AID 504749); also: potency is read from the fitted curve at half-maximal effect; settings: P. falciparum in erythrocytes, SYBR Green DNA, 72 h; series mostly up to 28.7 µM
Outline: (§1)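 SYBR Green fluorescence of parasite DNA, read after lysis and overnight dark incubation, measured growth over 72 h in erythrocyte culture at 0.3% parasitemia and 2.5% hematocrit. Data normalised to DMSO and 0.29 uM artemisinin, with plate-drift correction.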

[2] = test system: P93_24; assay: as above; settings: P. falciparum in erythrocytes, SYBR Green DNA, 72 h; series mostly up to 28.7 µM
Outline: as §1

[3] = test system: PAD; assay: as above; settings: P. falciparum in erythrocytes, SYBR Green DNA, 72 h; series mostly up to 28.7 µM
Outline: as §1

[4] = test system: PC15; assay: as above; settings: P. falciparum in erythrocytes, SYBR Green DNA, 72 h; series mostly up to 28.7 µM
Outline: as §1

[5] = test system: PC26; assay: as above; settings: P. falciparum in erythrocytes, SYBR Green DNA, 72 h; series mostly up to 28.7 µM
Outline: as §1

[6] = test system: PC49; assay: as above; settings: P. falciparum in erythrocytes, SYBR Green DNA, 72 h; series mostly up to 28.7 µM
Outline: as §1

[7] = test system: SC27B; assay: as above; settings: P. falciparum in erythrocytes, SYBR Green DNA, 72 h; series mostly up to 28.7 µM
Outline: as §1

[8] = test system: TAB113; assay: as above; settings: P. falciparum in erythrocytes, SYBR Green DNA, 72 h; series mostly up to 28.7 µM
Outline: as §1

[9] = test system: TAB165; assay: as above; settings: P. falciparum in erythrocytes, SYBR Green DNA, 72 h; series mostly up to 28.7 µM
Outline: as §1

[10] = test system: W2; assay: as above; settings: P. falciparum in erythrocytes, SYBR Green DNA, 72 h; series mostly up to 28.7 µM
Outline: as §1

[11] = test system: HaCat; assay: Cytotoxic Profiling of Annotated Libraries Using Quantitative High-Throughput Screening (AID 1296008); settings: Five cell lines viability, CellTiter-Glo ATP luminescence, 48-72 h; max response: stronger effect = lower value; also: potency is read from the fitted curve at half-maximal effect; as to max response: % is scaled to controls: 0 for no effect and ±100 for the full control effect
Outline: (§2)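 Cytotoxicity was measured as CellTiter-Glo ATP luminescence, read after 10 min at room temperature. Compound treatment of the cells lasted 48 or 72 hr at 37 degrees Celsius in a qHTS format.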

[12] = test system: KB-3-1; assay: as above; settings: Five cell lines viability, CellTiter-Glo ATP luminescence, 48-72 h; max response: stronger effect = lower value
Outline: as §2

[13] = test system: NIH3T3; assay: as above; settings: Five cell lines viability, CellTiter-Glo ATP luminescence, 48-72 h; max response: stronger effect = lower value
Outline: as §2

[14] = test system: JCK; assay: qHTS profiling for inhibitors of Plasmodium falciparum proliferation (AID 504749); also: potency is read from the fitted curve at half-maximal effect; settings: P. falciparum in erythrocytes, SYBR Green DNA, 72 h; series mostly up to 28.7 µM
Outline: as §1

[15] = test system: P94_40; assay: as above; settings: P. falciparum in erythrocytes, SYBR Green DNA, 72 h; series mostly up to 28.7 µM
Outline: as §1

[16] = test system: TAB109; assay: as above; settings: P. falciparum in erythrocytes, SYBR Green DNA, 72 h; series mostly up to 28.7 µM
Outline: as §1

[17] = test system: CRL-7250; assay: Cytotoxic Profiling of Annotated Libraries Using Quantitative High-Throughput Screening (AID 1296008); settings: Five cell lines viability, CellTiter-Glo ATP luminescence, 48-72 h; max response: stronger effect = lower value; also: potency is read from the fitted curve at half-maximal effect; as to max response: % is scaled to controls: 0 for no effect and ±100 for the full control effect
Outline: as §2

[18] = test system: HACAT; assay: qHTS assay to identify novel small-molecules to repurpose for Merkel cell carcinoma treatment (AID 1296009); settings: MCC and control cell lines, CellTiter-Glo viability, 72 h
Outline: (§3)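 Cell viability, measured as CellTiter-Glo luminescence, was normalized between DMSO and no-cell wells. The cells had been exposed to 8- or 11-point compound dilutions for 72 hr at 37 degree celsius.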

[19] = test system: HEK293; assay: Cytotoxic Profiling of Annotated Libraries Using Quantitative High-Throughput Screening (AID 1296008); settings: Five cell lines viability, CellTiter-Glo ATP luminescence, 48-72 h; max response: stronger effect = lower value; also: potency is read from the fitted curve at half-maximal effect; as to max response: % is scaled to controls: 0 for no effect and ±100 for the full control effect
Outline: as §2

[20] = test system: HEK293T; assay: qHTS assay to identify novel small-molecules to repurpose for Merkel cell carcinoma treatment (AID 1296009); settings: MCC and control cell lines, CellTiter-Glo viability, 72 h; at 44.8 µM (top of the series) unless noted
Outline: as §3

[21] = at 44.8 µM (top of the series) unless noted
Also: nearly all actives have a fitted effect of over 60% in size.

CNC(=O)c1cc(Oc2ccc(NC(=O)Nc3ccc(Cl)c(C(F)(F)F)c3)cc2)ccn1
active: Potency [1] 5.01 µM | Potency [2] 10 µM | Potency [3] 2.24 µM | Potency [4] 7.08 µM | Potency [5] 3.38 µM | Potency [6] 8.91 µM | Potency [7] 5.01 µM | Potency [8] 11.2 µM | Potency [9] 5.62 µM | Potency [10] 15.1 µM | Potency [12] 14.8 µM and 6.51 µM | Potency [13] 23.5 µM
inactive: max response [11] -11.7% and -12.9%

CN(C)c1ccc(C(=C2C=CC(=[N+](C)C)C=C2)c2ccc(N(C)C)cc2)cc1
active: Potency [14] 0.631 µM | Potency [1] 0.355 µM | Potency [2] 0.316 µM | Potency [15] 0.282 µM | Potency [3] 0.355 µM | Potency [4] 0.708 µM | Potency [5] 0.849 µM | Potency [6] 1.78 µM | Potency [7] 0.501 µM | Potency [16] 0.224 µM | Potency [8] 0.355 µM | Potency [9] 0.251 µM | Potency [10] 0.12 µM | Potency [17] 211 nM and 59 nM | Potency [11] 1.06 µM and 935 nM | Potency [12] 7.31 µM and 93.5 nM | Potency [13] 944 nM and 372 nM

CC(=O)[C@H]1CC[C@H]2[C@@H]3CCC4=CC(=O)CC[C@]4(C)[C@H]3CC[C@]12C
inactive: max response [13] -0.969%

N=C(N)c1ccc(OCCCCCOc2ccc(C(=N)N)cc2)cc1
active: Potency [14] 2.51 µM | Potency [1] 1 µM | Potency [2] 0.631 µM | Potency [15] 1.41 µM | Potency [3] 1.41 µM | Potency [4] 0.355 µM | Potency [5] 0.953 µM | Potency [6] 0.708 µM | Potency [7] 1.12 µM | Potency [16] 1.58 µM | Potency [8] 1.41 µM | Potency [9] 0.501 µM | Potency [10] 0.478 µM

CN1CCCC(n2nc(Cc3ccc(Cl)cc3)c3ccccc3c2=O)CC1 (configuration not stated)
inactive: Potency [15] | Potency [6] | max response [11] 3.73% | outcome [11] | max response [12] -6.94% and -2.19% | max response [13] 5% | outcome [18, 21]
active: Potency [10] 6.01 µM

CC(C)(C#N)c1cc(Cn2cncn2)cc(C(C)(C)C#N)c1
inactive: Potency [14] | Potency [1] | Potency [2] | Potency [15] | Potency [3] | Potency [4] | Potency [5] | Potency [6] | Potency [7] | Potency [16] | Potency [8] | Potency [9] | Potency [10]

COc1ncnc(NS(=O)(=O)c2ccc(N)cc2)c1OC
inactive: Potency [14] | Potency [1] | Potency [2] | Potency [15] | Potency [3] | Potency [4] | Potency [5] | Potency [6] | Potency [7] | Potency [16] | Potency [8] | Potency [9] | Potency [10] | outcome [19] | max response [11] -20.7% | outcome [11] | max response [12] -15% and 8.7% | max response [13] -17.7% | outcome [18, 21] | outcome [20]
active: Potency [19] 3.32 µM | Potency [13] 16.6 µM

CC(=O)Oc1ccccc1C(=O)Nc1ncc([N+](=O)[O-])s1
inactive: Potency [14] | Potency [1] | Potency [2] | Potency [15] | Potency [3] | Potency [4] | Potency [5] | Potency [6] | Potency [7] | Potency [16] | Potency [8] | Potency [9] | max response [19] -13.9% | outcome [11] | max response [12] -5.17% and -18.8% | outcome [13] | outcome ([18]; at 44.8 µM (top of the series)) | outcome ([18]; at 92 µM (top of the series))

C1CCC(C(CC2CCCCN2)C2CCCCC2)CC1 (configuration not stated)
active: Potency [14] 12.6 µM | Potency [1] 10 µM | Potency [2] 12.6 µM | Potency [15] 11.2 µM | Potency [3] 6.31 µM | Potency [4] 5.01 µM | Potency [5] 7.57 µM | Potency [6] 2.82 µM | Potency [7] 7.94 µM | Potency [16] 5.62 µM | Potency [8] 6.31 µM | Potency [9] 10 µM | Potency [10] 1.69 µM

Oc1c(Cl)cc(Cl)c2cccnc12
active: Potency [1] 12.6 µM | Potency [15] 11.2 µM | Potency [9] 10 µM | Potency [13] 23.7 µM
inactive: Potency [14] | Potency [4] | Potency [5] | Potency [6] | max response [12] -16.3%

CCCCc1oc2ccc(NS(C)(=O)=O)cc2c1C(=O)c1ccc(OCCCN(CCCC)CCCC)cc1
active: Potency [19] 11.6 µM | Potency [11] 23.7 µM | Potency [12] 23.1 µM | Potency [13] 9.44 µM

OCc1ccc(-c2nn(Cc3ccccc3)c3ccccc23)o1
inactive: outcome [12]
active: Potency [19] 14.8 µM

O=C(O)c1ccc(-n2nc(-c3ccccc3O)nc2-c2ccccc2O)cc1
inactive: max response [11] 2.92% | outcome [11] | outcome [18, 21]

CC(C)(C)C(=O)OCOP(=O)(COCCn1cnc2c(N)ncnc21)OCOC(=O)C(C)(C)C
inactive: Potency [14] | Potency [3] | Potency [6] | Potency [7]

NC(N)=NC(N)=NCCc1ccccc1
inactive: Potency [14] | Potency [1] | Potency [2] | Potency [15] | Potency [3] | Potency [4] | Potency [5] | Potency [6] | Potency [7] | Potency [16] | Potency [8] | Potency [9] | Potency [10]

C[C@@H](NCCCc1cccc(C(F)(F)F)c1)c1cccc2ccccc12
active: Potency [1] 2.82 µM | Potency [2] 6.31 µM | Potency [15] 5.01 µM | Potency [3] 2 µM | Potency [4] 11.2 µM | Potency [5] 4.78 µM | Potency [7] 6.31 µM | Potency [16] 4.47 µM | Potency [8] 3.55 µM | Potency [9] 3.98 µM | Potency [10] 1.69 µM | Potency [13] 18.8 µM
inactive: outcome [17] | max response [11] -15.9% | max response [12] 5.7% | outcome [13]

CCCCCCNC(=O)n1cc(F)c(=O)[nH]c1=O
active: Potency [3] 10 µM | Potency [9] 10 µM | Potency [10] 4.78 µM | Potency [19] 7.5 µM and 13.2 µM | Potency [13] 1.5 µM and 3.72 µM
inactive: max response [11] -37.7% | max response [12] -8.63% and -17%

CCCCOc1ccc(CC(=O)NO)cc1
inactive: Potency [4] | Potency [6] | max response [17] -23.3% | max response [12] -6.89% | outcome [12] | max response [13] -7.85%
active: Potency [1] 3.98 µM | Potency [2] 1.58 µM | Potency [15] 2 µM | Potency [3] 1.41 µM | Potency [16] 2.24 µM | Potency [9] 3.16 µM | Potency [10] 0.572 µM | Potency [13] 23.7 µM

CCCOc1ccc(C(=O)OCCN(CC)CC)cc1N
inactive: max response [17] -2.34% and -3.98% | max response [11] -1.58% and 2.22% | max response [12] -2.47% and 5.78% | outcome [13] | outcome [20]

Cc1ccc(S(=O)(=O)N[C@@H](Cc2ccccc2)C(=O)CCl)cc1
inactive: max response [17] -1.25% | outcome [11] | max response [12] 6.1% | outcome [13] | outcome [18, 21]

COc1cc(NCc2ccc3nc(N)nc(N)c3c2C)cc(OC)c1OC
active: Potency [14] 7.08 µM | Potency [1] 0.447 µM | Potency [2] 0.398 µM | Potency [15] 0.891 µM | Potency [3] 0.316 µM | Potency [4] 0.316 µM | Potency [5] 0.675 µM | Potency [6] 0.501 µM | Potency [7] 2.24 µM | Potency [16] 1 µM | Potency [8] 2.51 µM | Potency [9] 1.12 µM | Potency [10] 0.301 µM | Potency [19] 4.18 µM and 53.1 nM | Potency [11] 1.06 µM | Potency [12] 3.32 µM and 326 nM | Potency [13] 3.72 µM and 66.8 nM

O[C@@H](CNC[C@H](O)[C@H]1CCc2cc(F)ccc2O1)[C@@H]1CCc2cc(F)ccc2O1
active: Potency [12] 20.9 µM

C#CCN[C@@H]1CCc2ccccc21
inactive: Potency [14] | Potency [1] | Potency [2] | Potency [15] | Potency [3] | Potency [4] | Potency [5] | Potency [6] | Potency [7] | Potency [16] | Potency [8] | Potency [9] | Potency [10] | max response [17] -10.3% and 4.11% | max response [11] 0.653% | max response [12] -4.71% | max response [13] 1.77% | outcome [13] | outcome [20]
